# Screens as filed in PubChem BioAssay.
# PTHR1 ag – agonists of human PTHR1 parathyroid hormone receptor; HEK293 GP2 PTHR1 cells, GloSensor cAMP luminescence, 1 h; Potency, µM (doses to about 115 µM), most hits filed as activators; hit rate 0.075% among 410,000; further: nearly all actives have a fitted effect of over 55% in size
#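 HEK-293-derived GP2 cells expressing PTHR1 and a GloSensor cAMP reporter, 3,000/well, plated overnight, given luciferin plus IBMX (each 0.5 mM as added) for 1 h at 37 °C, then compound for 1 h at 37 °C. Luminescence was read after 15 min at room temperature.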
# HEK293 tox – cytotoxic in the GLP-1 receptor inverse agonist counter-screen; HEK293 cAMP-luciferase reporter cells, luminescence, 24 h; Potency, µM (doses to about 38.3 µM), actives largely listed as inhibitors; hit rate 0.13% among 410,000;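 further: loss of luciferase light is scored as toxicity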
#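 Cells in DMEM/10% Nu serum/1% pen-strep, 1536-well format. Pre-incubated 12 h, dosed with 23 nL compound, incubated a further 24 h. Luciferase detection, 12 min at room temp, luminescence.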
# GLP-1R agonist – activates the human GLP-1 receptor | P43220 | HEK293 GLP-1R CRE-luciferase, luminescence, 4-6 h; cells express a hypersensitive GLP-1R form | Potency, µM (highest dose often 45.6 µM), actives largely listed as activators | hit rate 0.007% among 380,000 | AID 624172
# Target sequence (P43220 whole entry, looked up): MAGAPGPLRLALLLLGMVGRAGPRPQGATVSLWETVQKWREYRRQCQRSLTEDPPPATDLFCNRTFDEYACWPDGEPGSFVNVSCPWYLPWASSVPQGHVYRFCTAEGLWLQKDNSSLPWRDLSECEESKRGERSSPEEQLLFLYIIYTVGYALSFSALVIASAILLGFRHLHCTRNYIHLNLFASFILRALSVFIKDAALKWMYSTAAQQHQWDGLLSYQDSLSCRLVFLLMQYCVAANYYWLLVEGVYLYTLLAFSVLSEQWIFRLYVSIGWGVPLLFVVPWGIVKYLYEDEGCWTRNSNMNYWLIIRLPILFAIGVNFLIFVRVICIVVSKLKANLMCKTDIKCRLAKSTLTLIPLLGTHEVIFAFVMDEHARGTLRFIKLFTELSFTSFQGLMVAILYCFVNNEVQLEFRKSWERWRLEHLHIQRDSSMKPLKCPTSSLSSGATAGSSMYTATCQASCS
# GLP1R inv ag – inverse agonists of human GLP-1 receptor | HEK293 GLP-1R CRE-luciferase, luminescence, 24 h; GLP-1R form is constitutively active | Potency, µM (top dose mostly 38.3 µM), most hits filed as inhibitors | hit rate 1.6% among 410,000 | AID 624417; further: nearly all actives have a fitted effect of over 55% in size
#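 Seeding at 200 cells/uL, 12 h culture, 24 hr compound treatment, then luciferase reagent and a luminescence read; cells are HEK293 stably expressing a constitutively active GLP-1R plus cAMP-responsive luciferase.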
# Numbers stand for hits; – = inactive; ? = inconclusive; · = no result shown; [ ] = dose if it differs, or a comment. Most compounds without a hit are left out; they make up all but 1.7% or so of the library. The call rests on the fitted dose curve; in most records, active means well fitted curve in the direction sought with a large enough effect; inconclusive means small, poorly fitted or top-dose-only effect, or another doubt; inactive means no such curve, though single readings can be large; an effect the other way counts as inactive or inconclusive.
SMILES,PTHR1 ag,HEK293 tox,GLP-1R agonist,GLP1R inv ag
NC(=S)N=Nc1c(O)n(Cc2ccccc2)c2ccccc12,–,?,–,?
CC(C)c1cc(-c2cc(C(=O)NCc3ccccc3)on2)nc(NCC2CC2)n1,–,–,–,12.6µM
COc1ccc(/C=N/Nc2ncnc3sc(C)c(C)c23)cc1,–,?,–,8.9µM
CCCOc1cccc(NC(=O)c2c(-c3ccccc3)noc2C)c1,–,–,–,?
CN(CCCC(=O)Nc1ccc(OC(F)F)cc1)S(=O)(=O)c1ccc(F)cc1,–,?,–,?
O=C(N[C@H]1CCC(=O)N([C@H](CSc2ccccc2)Cc2ccccc2)CC1)OCc1ccccc1,–,–,–,?
CCCCCC(=O)N1C[C@H](O)[C@@H](n2cc(-c3ccc(F)cc3)nn2)C[C@@H]1c1ccc(C)cc1,–,–,–,10µM
Cc1cccc(COCC(Cc2ccccc2)N2CCN(C(=O)c3ccc(C(F)(F)F)cc3)CCC2=O)c1 (configuration not stated),–,–,–,11.2µM
O=S(=O)(Nc1cccc(-c2ccc(N3CCCCCC3)nn2)c1)c1ccccc1Cl,–,–,–,5µM
CSc1ccc(CN(C)CC(=O)NC(C)c2ccccc2)cc1 (configuration not stated),–,–[0.307 µM],–,–[0.307 µM]
CCc1sc(C(=O)Nc2nc(C)cs2)cc1C,–,?,–,10µM
COc1cc(-c2nnc(CSc3nnc(Nc4ccc(C(C)C)cc4)s3)o2)cc(OC)c1OC,–,11µM,–,?
CC(=O)Nc1cccc(-c2ccnc3c2CC(C(=O)Nc2cccc(NS(C)(=O)=O)c2)O3)c1 (configuration not stated),–,–,–,–
CCCNC(=S)N1CCN(C(c2ccccc2)c2ccccc2)CC1,–,–,–,?
COc1ccccc1N(Cc1ccccc1)S(=O)(=O)c1cccc(C(=O)Nc2cc(C)ccn2)c1,–,–,–,4.47µM
COc1ccc(N(C)C(=O)c2ccc3nc(-c4ccccc4)c(-c4ccccc4)nc3c2)cc1,–,–,–,6.3µM
COc1cccc(/C=N/Nc2nnc(C)n2N)c1O,–,?,–,10µM
C/C(=N\N(Cc1ccccc1)c1ccccc1)c1ccncc1,–,–,–,?
CCCNC(=O)C1(C)CCCN(Cc2cccc3ccccc23)C1 (configuration not stated),–,–,–,10µM
Cc1ccc(Nc2cc(C)nc(NCc3ccccc3)n2)cc1,–,?,–,?
Cc1cc(N2CCN(C)CC2)nc2ccc(NC(=S)N3CCCCC3)cc12,–,–,–,10µM
Cc1nn(C(C)C)c(C)c1CN1CCC(C(=O)Nc2cccc(-c3cccc(F)c3)c2)CC1,–,?,–,5µM
O=C(CN1c2ccccc2Sc2ccccc21)NNC(=O)Nc1cccc(Cl)c1,–,?,–,3.55µM
CCN(CC)S(=O)(=O)c1ccc(N/N=C/c2ccc(O)cc2)nc1,–,–,–,–
COc1cccc(C2CC(c3c(-c4ccccc4)c4cc(Cl)ccc4[nH]c3=O)=NN2S(C)(=O)=O)c1OC (configuration not stated),–,–,–,?
SMILES,PTHR1 ag,HEK293 tox,GLP-1R agonist,GLP1R inv ag
Cc1ccc2c(c1)-c1nc(-c3ccccc3)cc(-c3ccccc3)c1CO2,–,–,–,–
O=C(CO/N=C/c1ccccc1)N1c2ccccc2Oc2ccccc21,–,–,–,8.91µM
CCOc1ccc(CN2CCN(Cc3ccc4c(c3)c3ccccc3n4CC)CC2)cc1,–,–,·,6.3µM
CCC(C)(C)n1nnnc1CN1CCN(C(c2ccccc2)c2ccccc2)CC1,–,–,–,10µM
O=C(c1ccccc1)N1N=C(c2ccccc2)CC1c1ccccc1O (configuration not stated),–,–,–,11.2µM
O=C(CCC(=O)N1CCOCC1)NCCc1ccccc1,–,–,–,–
CC(C)(C=O)Cc1cc(C(C)(C)C)c(O)c(C(C)(C)C)c1,–,–,–,11µM
CC(C)(C)OC(=O)NCCCCCc1nnc(SCc2c(F)cccc2Cl)o1,–,–,–,10µM
CCOc1ccc(C(=O)OC2CCN(C)CC2)cc1,–,–,–,3.98µM
COc1ccc(CN(C(=O)c2cnccn2)C(C(=O)Nc2ccc(F)cc2)c2ccccc2)cc1 (configuration not stated),–,–,–,5.62µM
CC(C)CNC(=S)N1CCC(Cc2ccccc2)CC1,–,?,–,3.16µM
CC1(C)C([N+](=O)[O-])C(c2ccc(F)cc2)NC(c2ccc(F)cc2)C1[N+](=O)[O-] (configuration not stated),–,–,–,10µM
CCOc1cc(-c2ccc(OC(=O)c3ccccc3F)cc2)cc(=O)c2c(C)oc(C)c12,–,–,·,–
O=C(N[C@H]1CCC(=O)N([C@H](CSc2ccc(Br)cc2)Cc2ccccc2)CC1)OCc1ccccc1,–,–,–,4µM
CCC(=O)Nc1cccc(-c2ccc(N3CCC(C)CC3)nn2)c1,–,–,–,–
CC(C)(C)c1cc(C(=O)NNC(=O)Nc2cccc(Cl)c2)n(Cc2ccccc2)n1,–,–,–,5.01µM
Cc1c(C)c2c(OCC(=O)N3CCC(C(N)=O)CC3)cc3c(c2oc1=O)CCC(C)(C)O3,–,–,–,–
COc1ccccc1NC(=O)Nc1ccc(C(=O)N2CCCCC2)cc1,–,–,–,8.9µM
CCc1ccc(N2CCn3c2nc2c3c(=O)n(C/C=C/c3ccccc3)c(=O)n2C)cc1,–,–,·,–
O=[N+]([O-])c1ccc(-n2nnnc2-c2ccccc2)c([N+](=O)[O-])c1,–,10µM,–,?
O=C(COC(=O)CNS(=O)(=O)c1ccc(Br)cc1Cl)NCCc1ccccc1,–,–,–,–
O=C(CC1C(=O)NCCN1C(=O)c1ccc(Cl)cc1)Nc1ccc(F)cc1 (configuration not stated),–,–,–,–
O=C(c1ccncc1)N1N=C(c2ccc(Br)cc2)CC1c1ccccc1O (configuration not stated),–,–,–,?
CCOc1ccc(C(C(=O)NCC2CCCO2)N(C(=O)c2snc(C(N)=O)c2N)c2ccc(F)cc2)cc1 (configuration not stated),–,–,–,–
Cc1ccn2c(NC(C)(C)C)c(-c3cccs3)nc2c1,–,?,–,10µM
CCOC(=O)Cn1cccc1-c1nc(-c2ccc(OC)cc2)c(-c2ccc(OC)cc2)s1,·,·,–,·
CCOC(=O)c1cc(-c2ccccc2)sc1NC(=O)C(C)N1C(=O)NC(C)(c2ccc(Cl)cc2)C1=O (configuration not stated),–,–,–,5.62µM
NC(=O)Cn1nc(-c2ccccc2)nc1-c1ccccc1,–,–,–,–
